Bioassay records (PubChem)
AMA1 RON2 block: inhibitors of Plasmodium falciparum AMA1-RON2 interaction. AlphaScreen AMA1-biotinylated RON2 peptide binding. Potency, µM (top dose mostly 58.2 µM), for the others: at the top dose activity change, negative = inhibition, actives largely listed as inhibitors. 0.2% of 360,000 active. AID 720542;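 also: 0% = vehicle wells and -100% = peptide control; nearly all actives have a fitted effect of over 45% in size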
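AMA1 (3D7) with his tag at 25 nM final met compounds first, then biotinylated RON2 peptide at 25 nM; detection used donor plus acceptor beads, 10 µg/mL apiece, read by AlphaScreen after 30 min at room temperature.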
FMDV inh: foot and mouth disease virus antiviral activity; FMDV antiviral cell-based qHTS; Potency, µM (top dose mostly 57.9 µM), inactives show at the top dose activity change, negative = inhibition, most hits filed as inhibitors; 1.2% of 410,000 active; calls by dose curve; tested in HEK293T cells; also: read-out not given here; nearly all actives have a fitted effect of over 45% in size
AmpC no deterg: AmpC beta-lactamase inhibition without detergent; P00811; AmpC nitrocefin hydrolysis, absorbance 480 nm, 0.0001% Triton; Potency, µM (series often up to 57.1 µM), for the others: at the highest dose activity change, negative = inhibition, usual class: inhibitors; 0.52% of 330,000 active; AID 485341;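 also: plate controls were no compound for no effect and no enzyme for full effect; nearly all actives have a fitted effect of over 20% in size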
Target sequence (P00811 whole entry, looked up): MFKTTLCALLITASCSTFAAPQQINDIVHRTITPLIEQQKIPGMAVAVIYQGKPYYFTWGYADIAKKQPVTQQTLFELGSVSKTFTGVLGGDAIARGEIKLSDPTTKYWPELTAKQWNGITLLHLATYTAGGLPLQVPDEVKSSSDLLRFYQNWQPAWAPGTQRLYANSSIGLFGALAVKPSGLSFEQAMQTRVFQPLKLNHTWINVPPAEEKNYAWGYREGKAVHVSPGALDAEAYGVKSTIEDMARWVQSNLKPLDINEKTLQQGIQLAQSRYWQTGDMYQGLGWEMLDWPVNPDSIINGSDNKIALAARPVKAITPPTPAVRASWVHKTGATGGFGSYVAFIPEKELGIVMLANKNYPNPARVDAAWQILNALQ
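AmpC (5.3 nM in the dispensed reagent) in 20 mM phosphate pH 7.0 with 0.01% (detergent screen) or 0.0001% Triton X-100 was preincubated with compounds for 15 min at room temperature. Nitrocefin was then added from an 800 uM solution, and hydrolysis was followed at 480 nm.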
AmpC inh detg: blocks E. coli AmpC beta-lactamase in detergent assay; P00811; AmpC hydrolysis of nitrocefin, absorbance 480 nm, 0.01% Triton; Potency, µM (series often up to 114 µM), inactives show at the highest dose activity change, negative = inhibition, usual class: inhibitors; 0.041% of 370,000 active; AID 485294;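 also: 0% = no-compound wells and -100% = no-enzyme wells; nearly all actives have a fitted effect of over 25% in size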
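20 mM phosphate pH 7.0 + 0.01% (detergent screen) or 0.0001% Triton X-100; 5.3 nM AmpC reagent; cpd preinc 15 min RT; nitrocefin (800 uM stock) to start; A480 q20 s × 4 min; Activity was normalised to no-enzyme and no-compound control wells.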
Sm TGR block: blocks Schistosoma mansoni thioredoxin glutathione reductase | Q962Y6 | purified TGR, DTNB reduction, TNB absorbance 405 nm | Potency, µM (highest dose often 114 µM), without a hit: at the highest dose activity change, negative = inhibition, hits mostly inhibitors | 3% of 360,000 active | AID 485364; also: nearly all actives have a fitted effect of over 60% in size
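Kinetic colorimetric format: TGR-catalysed, NADPH-driven DTNB reduction monitored via TNB absorbance. Enzyme dispensed at 20 nM; compound exposure 15 min at room temperature before reaction start.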
The depositor's hits bear a star; ? = inconclusive; . = not tested or not shown. An excerpt weighted towards active compounds, which were near 4.1% of everything screened. Unless noted, calls follow the shape of the dose curve; as a rule, active = well fitted curve in the direction sought with a large enough effect; inconclusive = small, poorly fitted or top-dose-only effect, or another doubt; inactive = no such curve, though single readings can be large; an effect the other way counts as inactive or inconclusive. Unless noted, % is scaled to controls: 0 for no effect and ±100 for the full control effect; potency is read from the fitted curve at half-maximal effect.

SMILES | AMA1 RON2 block | FMDV inh | AmpC no deterg | AmpC inh detg | Sm TGR block
O=C(C1=C[C@@H](c2ccc(Br)cc2)C[C@@H](OCCCCO)O1)N1CCN(Cc2ccc3c(c2)OCO3)CC1 | -16% | -28% | 231% | 8% | -2%
Cc1sc2nc(CN3CCCC3)nc(NCc3ccncc3)c2c1C | 29% | 15% | 32% | 4% | 40µM*
COc1ccc(C2CC(=O)N(C)c3ccccc3S2)cc1 (stereo not given) | -3% | 10% | -16% | -5% | -6%
CC(C)CSc1nnc(CNC(=O)c2ccccn2)n1C | . | -8% | . | . | .
COC(=O)c1ccc2nc(NC(=O)C3CCCCC3)sc2c1 | 0% | -3% | -9% | -3% | 0%
Cc1cccc(N2CCN(C(=O)C3CCN(S(=O)(=O)c4ccc5c(c4)oc(=O)n5C)CC3)CC2)c1C | . | -5% | . | -1% | -4%
COc1cc(C2C(C(C)=O)=C(O)C(=O)N2CCN2CCOCC2)ccc1O (stereo not given) | 1% | 0% | -22% | -12% | -6%
Cc1ccc2cc(CNC(C)CO)c(N3CCC(O)CC3)nc2c1 (stereo not given) | . | 10% | . | . | .
CCOC(=O)c1ccc(NC(=O)CC2C(=O)OCCN2CC)cc1 (stereo not given) | -17% | -10% | -24% | 2% | 22µM*
CCOc1ccc(CC(=N)C2=C(O)CC(C)(C)CC2=O)cc1OCC | 19% | -9% | -19% | -10% | -13%
O=C(/C=C/c1ccco1)OCc1nnc(-c2ccc(Cl)cc2)o1 | -28% | 19% | 1% | 11% | 11µM*
Cc1ccc(-c2ccc(NC(=O)C3C4C=CC(C4)C3C(=O)O)cc2)o1 (stereo not given) | -13% | 58% | -8% | 0% | 45µM*
CCOC(=O)c1c(C)[nH]c(C)c1S(=O)(=O)N1CCC(C(=O)Nc2ccc(C)cn2)CC1 | . | -15% | . | 6% | 33%
CCCN(Cc1cc2cc(C)ccc2[nH]c1=O)C(=O)c1cccc(Cl)c1 | . | -30% | . | 13% | 4%
CC(=O)c1cccc(N=c2scc(-c3ccc(S(=O)(=O)N4CCOCC4)cc3)n2CCO)c1 | ? | 20µM* | 312% | -2% | 5%
CC(=O)c1c(C(=O)O)[nH]c(C(=O)O)c1C | 10% | 2% | -16% | 0% | 10µM*
COc1cccc2sc(Nc3nnc(-c4ccc(F)cc4)o3)nc12 | 42% | 14% | 138% | ? | -5%
Cc1nc(N2CCN(C(c3ccccc3)c3ccccc3)CC2)nc2c1C(=O)CCC2 | . | . | -19% | -8% | -1%
CCc1ccc(CN(Cc2ccco2)C(=O)COc2ccccc2Cl)cc1 | . | -19% | . | -3% | -10%
O=C(NNC(=S)NC(=O)c1ccccc1[N+](=O)[O-])c1ccccc1O | 0.71µM* | 4% | -23% | 4% | -5%
O=C(C1=C(O)C(=O)N(CCN2CCOCC2)C1c1ccc(Cl)cc1)c1cc2ccccc2o1 (stereo not given) | 4% | -20% | 13% | -1% | 28µM*
O=C(OC(C(=O)NCc1cccs1)c1ccccc1Cl)c1ccco1 (stereo not given) | -3% | . | -34% | ? | 45µM*
COc1ccccc1NC(=O)c1c(C)cc(C)nc1SCC(=O)c1ccc(Cl)cc1 | . | -19% | . | 4% | 0%
N=c1c2c(-c3ccccc3)c(-c3ccccc3)n(Cc3ccco3)c2ncn1Cc1ccco1 | -22% | 25µM* | 110% | ? | ?
C#CCNC(=O)C1=C[C@H](c2ccccc2)[C@@H](CCCO)[C@H](OCC)O1 | -4% | -22% | 10% | -3% | 20µM*
SMILES | AMA1 RON2 block | FMDV inh | AmpC no deterg | AmpC inh detg | Sm TGR block
COCCCn1c(SCC(=O)n2c(C)c(C)c3ccccc32)nnc1-c1ccoc1C | -11% | -30% | 52% | 6% | 45µM*
COc1ccccc1-c1nnc(NC(=O)CCS(=O)(=O)c2ccc(F)cc2)o1 | 130% | 0% | . | . | .
c1ccc(-c2nc(-c3ccccn3)no2)cc1 | 8% | 13µM* | -9% | -6% | -1%
O=C(Nc1ccc(Nc2ccccc2)cc1)c1ccc(Cl)cc1 | -15% | 4% | . | . | .
CCOC(=O)c1ccc(NC(=O)CN(c2ccc(C)cc2)S(=O)(=O)c2c(C)noc2C)cc1 | . | -22% | . | 3% | 4%
COc1cc(/C=N/N2CCCCC2)cc(OC)c1O | -4% | 37% | 0% | -3% | 14µM*
O=S(=O)(c1ccc(F)cc1)N1CCCN(Cc2c(F)cccc2F)CC1 | -24% | -21% | -6% | -1% | 2%
C/C=C/c1ccc2c(c1)OCO2 | -2% | -13% | 7% | 5% | -8%
O=C(/C=C/c1ccco1)NC1=NCCS1 | 5% | 0% | -17% | 1% | 45µM*
COc1ccccc1OCC(=O)Nc1ccc(S(=O)(=O)N2CCCCCC2)cc1 | -1% | . | -47% | 5% | 8%
O=C(NCc1ccccc1Cl)c1cc2cccc3c2n1CCS3 | . | -8% | . | -7% | -5%
Nc1nc(C(=O)N2CCOCC2)nn1C(=O)c1ccc(Cl)cc1 | 4% | -21% | -9% | -11% | 35µM*
COc1cccc(C2C=C(c3ccc(Br)s3)Nc3ncnn32)c1OC (stereo not given) | 29% | ? | -13% | -1% | ?
COc1ccc(-c2cc(C(=O)Nc3cc(C)n(Cc4ccc(Cl)cc4)n3)no2)cc1OC | 12% | 3.5µM* | -8% | -9% | -7%
COCCNC(=O)CSc1nc2cc3c(cc2c(=O)n1Cc1ccc(C(=O)NCCc2ccc(OC)c(OC)c2)cc1)OCO3 | . | 6% | . | 2% | 0%
CN(c1ccccc1)S(=O)(=O)c1cccc(C(=O)NCCc2ccc(O)c(O)c2)c1 | -3% | ? | -39% | 3% | 16µM*
Cn1ccc(C(=O)NCC2CCC3(CCN(Cc4cc(F)cc(F)c4)CC3)O2)n1 (stereo not given) | . | -1% | . | . | .
Cc1ccccc1N1C(=O)NC(=O)/C(=C\c2cc(Br)c(N3CCOCC3)o2)C1=O | -11% | 16µM* | -25% | -14% | ?
COc1cccc(CNC(=O)c2ccc(Cn3c(SCc4ccccc4)nc4cccnc43)cc2)c1 | . | -5% | . | 3% | -1%
CC(=O)C(=Nc1ccccc1Cl)NNc1ccc(Cl)cc1 | 20µM* | -21% | -27% | -4% | 40µM*
CCOC(=O)N1CCN(CC(=O)Nc2c(C(=O)OC)[nH]c3cc(C)ccc23)CC1 | 0% | ? | 47% | 4% | 0%
Cc1cc(C(=O)NNC(=S)NCc2ccco2)n(C)n1 | 89% | 4% | -16% | 2% | 22µM*
